Assay outcomes deposited in PubChem by Center for Chemical Genomics, University of Michigan.
Rows were chosen to be rich in hits. Some 0.9% of all compounds tested hit in one or more screens of this group.
TAR Tat displ: HIV-1 TAR-Tat binding disruption | HIV-1 TAR RNA, Tat peptide displacement FRET; stronger effect = higher value | z-score (test concentration not listed) | 100,000 tested, 0.6% active; active = z-score of 3 or more in at least 2 runs
CDC25B-CDK2 inh: human CDC25B-CDK2/CyclinA binding inhibition; HTRF CDC25B-CDK2/CyclinA binding, anti-His/anti-Flag; stronger effect = higher value; z-score (test concentration not listed); 94,000 tested, 0.72% active; AID 1259370; in the data active = z-score above about 3.2
Numbers without * were called inactive; . = not tested or not shown.

SMILES | TAR Tat displ | CDC25B-CDK2 inh
COC(=O)C(C)Sc1nc(-c2ccc(F)cc2)nc2c1c(=O)n(C)c(=O)n2C (stereo not drawn) | . | -0.94
COc1ccc(CCn2c(C)c3c(C)nn4cc(C)cc4c3c2C)cc1OC | 15* | 3.5
Cc1ccc(S(=O)(=O)n2nc(OC(=O)c3ccc(C)c(C)c3)cc2N)cc1 | 0.55 | -0.48
COc1ccc(Nc2nc3ccccc3n3nnnc23)cc1OC | -1.3 | -1.1
C/C(=N/Nc1c(Cl)cncc1Cl)c1csc2ccccc12 | . | -1.2
CCc1nn(C(C)C(=O)NCCN2CCN(C)CC2)c(=O)c2cc3occc3n12 (stereo not drawn) | -0.33 | -0.44
CC(C)Cn1cc(NC(=O)Nc2cc(F)ccc2F)c2ccccc2c1=O | 1.1 | .
O=C1c2ccccc2C(O)N1c1ccc(Cl)cn1 (stereo not drawn) | 2.2 | -1.8
CN(CCCNc1ncnc2onc(-c3ccc(F)cc3)c12)Cc1ccccc1 | -0.45 | .
CC1CCCN(S(=O)(=O)c2ccc3c(c2)CCN3C(=O)CCCC(=O)O)C1 (stereo not drawn) | -0.45 | -1.1
c1sc2c(c1CN1CCOCC1)CCCC2 | -1.6 | .
COc1cc(CNc2ccc3[nH]c(=O)[nH]c3c2)cc(Br)c1OCc1ccc(F)cc1 | -2.9 | 7.2*
CC1CCC(NC(=O)C2(C)Cn3c(cc4occc43)C(=O)N2C2CCC(C)CC2)CC1 (stereo not drawn) | 5.4* | .
N#Cc1nc(/C=C/c2cccs2)oc1N1CCC(Cc2ccccc2)CC1 | -1.1 | 0
O=C(Nc1ccc2c(c1)OCCO2)C1CCN(S(=O)(=O)c2ccc(Br)cc2)CC1 | 1.6 | 4.6*
CCOC(=O)c1nc2ccccc2[nH]c1=O | -0.31 | 18*
O=C(O)c1ccc([C@@H]2Nc3c(F)cccc3[C@@H]3C=CC[C@@H]32)cc1 | 9.4* | 2.2
O=C1C(NC2CCCCC2)=C(N2CCCCC2)C(=O)c2ccccc21 | . | 5*
COC(=O)c1c(C)oc2ccc(O)c(CN(C)C3CCN(C)CC3)c12 | -1.5 | -4.2
CCCCn1cc(C2CC(=O)N(c3ccc(O)cc3)C2=O)c2ccccc21 (stereo not drawn) | -1.1 | -2
Cc1cc(Nc2cccc3c2CCCC3)nc(-n2cc([N+](=O)[O-])cn2)n1 | 1.3 | .
Cc1ccccc1NS(=O)(=O)c1cn(C)c(C)n1 | 2 | .
N#CC1=C2SCN(Cc3ccco3)CN2C(=O)CC1c1cccc2ccccc12 (stereo not drawn) | 1.6 | -1.5
CCOC(=O)c1sc(=S)n(-c2ccc(F)c(F)c2)c1N | 17* | .
Cc1cc(C)cc(NC(=O)CSc2nc(-c3ccc(Cl)cc3)nc3cc(=O)[nH]n23)c1 | 23* | .
SMILES | TAR Tat displ | CDC25B-CDK2 inh
COc1ccc(OC)c(NC(=O)C(C)Sc2nnc(-c3ccoc3C)o2)c1 (stereo not drawn) | 2.1 | 12*
N#CC1=C2N=C(N)c3ccccc3N2C2=C(C(=O)CCC2)C1c1ccccc1Cl (stereo not drawn) | -1.2 | -0.95
CC(C)CNc1cc(N2CCCC2)c2noc3c2c1C(=O)c1ccccc1-3 | 0.45 | -1.2
COc1cccc2c(=O)cc(C(=O)O)[nH]c12 | 0.68 | -1.9
Cc1cc(C)n(-c2cc(NCC3CCCO3)ncn2)n1 (stereo not drawn) | 0.28 | .
CC(C)CC(=O)Nc1nnc(S(=O)(=O)N2CCC(C)CC2)s1 | 3.2 | -2.2
O=C1Nc2ccc(S(=O)(=O)Nc3ccc4oc5c(c4c3)CCCC5)c3cccc1c23 | 6.3* | -1.9
FC(F)(F)c1nnc2sc(Cc3ccc(Cl)cc3)nn12 | 2.4 | -0.82
CCOCCCNC(=O)C1CCCN1c1nn2c(=O)cc(C)nc2s1 (stereo not drawn) | 1.6 | 0.59
O=C(Nc1ccccc1SCc1cc(=O)n2c(-c3ccccc3)csc2n1)c1ccco1 | 8.4* | .
Nc1ccc(C(=O)O)cc1 | 1.6 | .
CCOc1c(Nc2ccc(-c3ccno3)cc2)c(=O)c1=O | -0.02 | .
O=C(COC(=O)c1ccc(C(O)c2ccccc2)cc1)c1ccccc1 (stereo not drawn) | 1.7 | -1.7
N#Cc1c(NC(=O)c2cc3ncc(Br)cn3n2)sc2c1CCCC2 | 7.3* | 0.64
Cc1ccc(CNC(=O)NCc2c(-n3cccc3)sc3c2CCCC3)cc1 | 13* | -1.2
COc1cccc2c1Oc1nc(-c3ccc(Br)cc3)[nH]c(=O)c1C2 | 0.47 | -0.14
Cc1ccc(NS(=O)(=O)c2cc3[nH]c4c(c3cc2C)C(=O)CCC4)cc1 | -0.82 | .
Cc1cccc(CSc2nc3c(c(=O)[nH]2)C(c2cc(F)cc(F)c2)CC(=O)N3)c1 (stereo not drawn) | 2.5 | 1.5
CCOC(=O)c1cc(NC(=O)N(Cc2ccco2)C2CCCCC2)c(C)nc1C | 1.9 | 0.92
COc1ccccc1/C=C/c1nc(C#N)c(N2CCNCC2)o1 | -0.52 | 9.6*
CCN(CC)C(=O)NC1=C(C#N)C(CC)(CC)Cc2ccccc21 | 0.1 | 1.7
CCN(Cc1cc(=O)n2c(C)csc2n1)c1ccccc1 | 5.1* | .
Cc1nc(-c2ccccc2)sc1C(=O)Nc1sc(C)c(C)c1C#N | -4.2 | -1.2
CC1=C(c2ccc(C)cc2)S(=O)(=O)N(CC(=O)NCC2CCCO2)C1=O (stereo not drawn) | -0.54 | .
Cc1nc2c(c(C)c1CCC(=O)N1CC(C)CC(C)C1)c(=O)n(C)c(=O)n2C (stereo not drawn) | 0.38 | 0.2
SMILES | TAR Tat displ | CDC25B-CDK2 inh
O=C(O)C1Cc2c([nH]c3ccccc23)CN1 (stereo not drawn) | . | 16*
CCc1cc2c3c([nH]c2cc1S(=O)(=O)NCc1ccccn1)CCCC3=O | -0.01 | .
c1coc(-c2nn3c(-c4ccncc4)nnc3s2)c1 | 1.8 | -0.91
NC(=O)C1(N2CCCCC2)CCN(C(=O)Nc2cccc(F)c2)CC1 | . | -1.4
Cc1nnc(NC(=O)c2cc(-c3ccc(Cl)cc3)nc3ccccc23)s1 | . | -4.8
CCC(C)NC(=O)c1noc2c1CCc1sccc1-2 (stereo not drawn) | 0.29 | .
CCN1CCN(c2c(S(=O)(=O)c3ccccc3)cnc3ccc(OC)cc23)CC1 | 1.5 | -1.1
CCCC1=NN(c2ccc(Cl)cc2)C(=O)C1 | 0.59 | 6.2*
N=C1C(c2nc3ccccc3[nH]2)=C(O)CN1c1ccc(F)cc1 | 0.18 | -1.5
CCOc1ccc(-c2csc(-c3cc4c([nH]c3=O)CC(c3ccco3)CC4=O)n2)cc1 (stereo not drawn) | -5.3 | 19*
CC(=O)Nc1ccc(-n2nncc2-c2ccco2)cc1 | 1.3 | .
COc1ccc(C2CC(=O)N3CN(Cc4ccco4)CSC3=C2C#N)cc1 (stereo not drawn) | 1.8 | 3.2*
CCC(CC)C(=O)Nc1ccc2nc(SCc3cc(=O)n4nc(C)sc4n3)sc2c1 | -0.21 | .
CSc1ccc(C2CC(=O)N3CN(c4ccccc4C)CSC3=C2C#N)cc1 (stereo not drawn) | 0.58 | 15*
O=S1(=O)C[C@H](NCCc2ccc(Cl)cc2)[C@@H](S(=O)(=O)c2cccs2)C1 | -1.7 | -1.3
Cn1c(=O)[nH]c2nnc(-c3cccnc3)nc2c1=O | 0.12 | -1.7
COc1ccccc1C1CC(=O)N2C(=C1C#N)SCC2(O)c1ccccc1 (stereo not drawn) | . | -7
COc1ccc(N2CSC3=C(C#N)C(c4ccc(SC)cc4)CC(=O)N3C2)c(OC)c1 (stereo not drawn) | -0.01 | 2.5
COc1ccc(S(=O)(=O)c2c(C(=O)c3ccc(C)cc3)cnc3cc4c(cc23)OCCO4)cc1 | 0.27 | 6.7*
O=C(NC1CCCC1)C1CCN(c2ncnc3c2sc2cccc(F)c23)CC1 | . | -1.7
Cc1occc1-c1nnc2sc(-c3ccc(-c4cccc(Cl)c4)o3)nn12 | 1.7 | -0.12
C=CC1=C(C(=O)O)N2C(=O)[C@@H](NC(=O)C(=NOCC(=O)O)c3csc(N)n3)[C@H]2SC1 | 26* | .
O=C(CSc1ncnc2c1sc1cccc(F)c12)NCc1ccco1 | 0.27 | .
COCCNc1ncnc2sc(C(=O)O)c(C)c12 | 2.5 | .
Cc1cccc(-n2c(C)nnc2SCc2nc(-c3ccccc3C)no2)c1 | -1.9 | -1.8
